# Screening results: PubChem BioAssay, National Center for Advancing Translational Sciences (NCATS)
# Tb PYK inh: blocks Trypanosoma brucei pyruvate kinase; Potency, µM (top dose mostly 76.8 µM), for the others: at the highest dose activity, negative = inhibition, most hits filed as inhibitors; Q57TT1; TbPYK enzyme, Kinase-Glo Plus ATP luminescence, 45 min; actives 0.12% (n = 410,000); AID 624173; note: potency is the fitted concentration of half-maximal effect; % is set by controls: 0 for no effect and ±100 for the full control effect; nearly all actives have a fitted effect of over 50% in size
#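 In this concentration-response screen, enzyme-free wells defined baseline while DMSO plates tracked drift. Each reaction combined TbPYK, substrate, compound and 130 uM ADP for 45 min at room temperature. Kinase-Glo Plus luminescence gave the signal.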
# CHX counter: affects cycloheximide protein synthesis inhibition readout, counter-screen; cell reporter, cycloheximide protein synthesis inhibition counterscreen; max response, %; AID 2314; actives 12% (n = 300,000); in the data active = max response mostly above about 13%, no sharp cut-off; inactive = mostly below about 14%; note: read at 38.3 µM for the half of the compounds with a filed dose; 0% is about no effect
# Shiga inhibitor: inhibitors of Shiga toxin in Vero cells; Vero cells, Shiga toxin protein synthesis inhibition reporter; inhibition, % at 38.7 µM; actives 9.2% (n = 290,000); AID 2315; in the data active = inhibition mostly above about 28%, no sharp cut-off; inactive = mostly below about 43%; note: 0% is about no effect
# LmPK inh: inhibitors of Leishmania mexicana pyruvate kinase; Q27686; purified LmPK, Kinase-Glo ATP luminescence, 1 h; Potency, µM (highest dose often 57.5 µM), inactives show at the top dose activity change, negative = inhibition, hits mostly inhibitors; actives 0.37% (n = 290,000); AID 1721; note: potency is the fitted concentration of half-maximal effect; % is set by controls: 0 for no effect and ±100 for the full control effect
#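 Screened at intermediate enzyme activity to detect both inhibitors and activators: LmPK at 0.1 nM, with a 0.5 nM enzyme column as activation reference. PEP 0.5 mM, ADP 0.1 mM; ATP detected by luminescence after 1 h.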
# Sm TGR block: blocks Schistosoma mansoni thioredoxin glutathione reductase | Q962Y6 | purified TGR, DTNB reduction, TNB absorbance 405 nm | Potency, µM (series often up to 114 µM), inactives show at the top dose activity change, negative = inhibition, most hits filed as inhibitors | actives 3% (n = 360,000); note: potency is the fitted concentration of half-maximal effect; % is set by controls: 0 for no effect and ±100 for the full control effect; nearly all actives have a fitted effect of over 60% in size
#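 Kinetic colorimetric format: TGR-catalysed, NADPH-driven DTNB reduction monitored via TNB absorbance. Enzyme dispensed at 20 nM; compound exposure 15 min at room temperature before reaction start.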
# Giardia FBPA inh: inhibitors of Giardia lamblia fructose-1,6-bisphosphate aldolase. A8B2U2. purified Giardia FBPA. Potency, µM (series often up to 59.6 µM), for the others: top-dose activity, negative = inhibition, most hits filed as inhibitors. actives 0.71% (n = 290,000). AID 2451; note: potency is the fitted concentration of half-maximal effect; % is set by controls: 0 for no effect and ±100 for the full control effect; nearly all actives have a fitted effect of over 55% in size
# Target sequence (A8B2U2 whole entry, looked up): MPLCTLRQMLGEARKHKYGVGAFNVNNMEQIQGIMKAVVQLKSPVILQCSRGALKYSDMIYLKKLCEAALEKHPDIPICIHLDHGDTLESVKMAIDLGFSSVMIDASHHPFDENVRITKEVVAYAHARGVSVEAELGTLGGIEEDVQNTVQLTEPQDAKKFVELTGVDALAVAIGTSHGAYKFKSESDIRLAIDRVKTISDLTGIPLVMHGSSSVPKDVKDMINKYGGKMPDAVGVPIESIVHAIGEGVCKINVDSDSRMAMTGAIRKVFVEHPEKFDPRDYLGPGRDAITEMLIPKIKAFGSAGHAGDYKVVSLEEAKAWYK
#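 Giardia FBPA (40 nM reagent) was preincubated 10 min at RT with compound (up to 57.5 uM final), then substrate plus GAPDH/TPI/NAD/arsenate coupling system with diaphorase/resazurin was added; resorufin fluorescence (525/598 nm) was read after 20 min.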
# * = called active by the depositor; ? = inconclusive; . = no result given; + = active, no number; [ ] = dose if it differs, or a comment. The entries come from a sample that favours hits as a whole. Unless noted, calls come from the whole dose curve; as a rule, active = well fitted curve in the direction sought with a large enough effect; inconclusive = small, poorly fitted or top-dose-only effect, or another doubt; inactive = no such curve, though single readings can be large; an effect the other way counts as inactive or inconclusive.
SMILES,Tb PYK inh,CHX counter,Shiga inhibitor,LmPK inh,Sm TGR block,Giardia FBPA inh
Cn1c(SCCOc2ccccc2F)nc2ccccc2c1=O,5%,16,30,5%,12%,-1%
CC(C)NC(=O)CCS(=O)(=O)c1cccc2nonc12,-5%,-1,37,0%,-24%,0%
CS(=O)(=O)c1cccc(C(=O)OCC(=O)c2ccc3c(c2)OCCO3)c1,5%,.,.,.,-2%,.
COc1ccc(/C=N\Nc2ncc(F)c(N3CCOCC3)n2)cc1OC,-1%,39*,73*,8%,5%,1%
Cc1ccc(S(=O)(=O)N(Cc2nc(-c3cccc(C)c3)no2)C2CCCCC2)cc1,1%,.,.,.,1%,.
O=C(COc1ccccc1Cl)NC1CC1,-2%,12,92*,2%,7%,.
Cn1cnc([N+](=O)[O-])c1Sc1ccc(Br)cc1,3%,-1,20,-3%,22µM*,2%
O=[N+]([O-])c1cccc(C(=Nc2cccc(Cl)c2)NO)c1,4%,-3,-6,4%,-12%,-15%
CCOc1ccc(NC(=S)NCc2ccc3c(c2)OCO3)cc1,2%,9.1*,23,11%,5µM*,-2%
COc1ccc(N/C=C2\C(=O)CCc3c2oc2cc(Cl)c(O)c(Cl)c32)cc1,-7%,-3,3,1%,35µM*,0%
Cc1ccc(NC(=O)c2ccco2)c(NC(=O)c2ccccc2C)c1,-2%,6,-4,-1%,4%,9%
COC(=O)c1ccc(-n2c(CCC(=O)O)ccc2-c2ccccc2)cc1,-5%,11,28,-1%,14µM*,7%
CC(C)CC(=O)N(Cc1ccccc1)S(=O)(=O)c1ccc2c(c1)oc(=O)n2C,1%,.,.,.,-2%,.
O=C(OCc1ccco1)c1ccc2c(c1)N(Cc1cccc(F)c1)C(=O)c1ccccc1S2,-8%,.,.,.,-22%,.
O=C1OC(c2ccc(F)cc2)=C/C1=C\c1ccc(O)cc1,-4%,14*,40,2%,13µM*,23%
COc1ccc(C(=O)c2sc3nc(-c4ccc(OC)cc4)ccc3c2N)cc1,0%,22*,40,1%,-5%,0%
O=C(NCc1cccs1)c1ccc([N+](=O)[O-])cc1Cl,-5%,11*,24,0%,-36%,3%
Cc1c(C(=O)Nc2cccc(Cl)c2)sc2nc3n(c(=O)c12)N=C(c1cccc(Br)c1)CS3,-6%,.,.,.,-3%,.
O=C1Nc2ccccc2S/C1=C\C(=O)N1CCCC1,.,27*,72*,6%,2%,4%
N/C(=N\N=C\c1ccc(O)cc1)c1nonc1N,-16%,30*,58,?,2%,3%
Oc1cccc2ccc(/C=C/c3cccs3)nc12,-9%,36*,68*,22µM*,0%,-13%
CCOC(=O)c1sc(NC(=O)c2ccccc2OC)nc1C,-12%,24*,69*,-20%,4%,0%
CCOc1ccc(C(=O)Nc2ccc3nc(SCC(=O)N4CCc5ccccc54)sc3c2)cc1,2%,.,.,.,-5%,.
CCOC(=O)Cn1c(=O)n(C2CCCCC2)c2nc(-c3cccc(C)c3)nc(C(N)=O)c21,5%,.,.,.,-2%,.
Cn1c(SCC(=O)c2ccc3c(c2)OCO3)nnc1-c1ccccn1,-10%,25,19,-6%,2%,-11%
SMILES,Tb PYK inh,CHX counter,Shiga inhibitor,LmPK inh,Sm TGR block,Giardia FBPA inh
O=c1c(CN2CCN(c3ccccn3)CC2)coc2ccccc12,2%,66*,87*,-4%,?,-22%
CC(C)Cn1c(CN2CCN(c3cccc(Cl)c3)CC2)nc2c1c(=O)[nH]c(=O)n2C,5%,.,.,.,-4%,.
Cc1c(Br)ccc(NC(=O)CCN2C(=O)C3C4CCC(C4)C3C2=O)c1C (centres undefined),0%,19*,34*,1%,11%,0%
CCNc1ncc2nc(-c3ccc(F)cc3)c(=O)n(C)c2n1,.,.,.,.,.,5%
CCN(CC)C(=O)CC(c1ccc(OC)cc1)c1c(OC)cc(OC)c2c(-c3ccccc3)cc(=O)oc12 (centres undefined),.,7,-2,.,.,1%
Cc1nnc(NC(=O)C2CCCO2)s1 (centres undefined),8%,4,6,4%,-29%,-5%
COC(=O)c1cccc(NC(=S)Nc2ccccc2Cl)c1,0%,-1,24,4%,22µM*,-18%
COc1ccc(-c2cc3nc(-c4ccccc4)cc(C(F)(F)F)n3n2)cc1,22%,.,.,.,2%,.
N/C(=N\c1nc2ccccc2o1)NC(=O)c1ccc(Cl)cc1,2%,2,31,0%,-1%,7%
Clc1ccccc1/C=C/c1nc(-c2cccnc2)no1,-6%,41*,98*,-6%,-2%,3%
Cn1cc(Cl)c(-c2n[nH]c(=S)n2-c2ccccc2)n1,?,-2,20,-1%,-3%,-24%
C=CCN1C=C2C(=O)C(C)(OC(=O)C3CCCC3)C(=O)C(c3ccccc3)=C2C=C1CCCC(=O)OC (centres undefined),0%,-3,-5,-7%[11.5 µM],?,?
CCc1ccc(-n2nc(CO)c(C(=O)NCCc3ccccc3)n2)cc1,2%,.,.,.,3%,.
Nc1nc(Nc2ccccc2F)nc(N2CCCC2)c1[N+](=O)[O-],-16%,51*,107*,0%,-2%,0%
COc1ccc(C2C(C#N)=C(N)Oc3cc(C)n(Cc4ccco4)c(=O)c32)cc1 (centres undefined),?,1,-6,-3%,32µM*,?
Cc1nnc(SCC(=O)Nc2ccc(N(C)C)cc2)[nH]c1=O,-2%,7,25,.,-3%,.
Cc1ccc(-c2nn[nH]n2)o1,?,-2,-8,7%,45µM*,-15%
CCOC(=O)c1sc(=S)n(-c2ccc3c(c2)OCO3)c1N,-26%,30*,30,1%,1%,-17%
CC(/C=N/NC(=O)c1cccnc1)=C\c1ccccc1,1%,49*,84*,-2%[11.5 µM],-7%,12%
Cc1cccc(Nc2nc(-c3ccccc3)c(C(=O)Nc3cccnc3)s2)c1,-17%,33*,48*,5%,2%,-12%
Cc1cccc(Cn2cc3c(=O)n(CC(=O)Nc4ccc(C)c(F)c4)nc-3c3cc(F)ccc32)c1,-1%,.,.,.,0%,.
